Test results published in PubChem BioAssay (NCI).
Compounds without any hit were thinned out: in the full panel of roughly 83,000, 20% have a hit.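 Cells were grown in 96-well plates and exposed to the test compound at a single concentration for 48 hours; results are reported as percent growth, with values below 10 considered active.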 Active and inactive are the calls of the source.

Experiments:
Assay in all cases: NCI-60 one-dose screen, 48 h (100 = growth as untreated, 0 = no growth, -100 = all killed)
Details in all cases: 10 µM unless noted
SR leukemia = test system: SR leukemia
RPMI-8226 leukemia = test system: RPMI-8226 leukemia
OVCAR-8 ovarian = test system: OVCAR-8 ovarian
OVCAR-5 ovarian = test system: OVCAR-5 ovarian
OVCAR-4 ovarian = test system: OVCAR-4 ovarian
SK-OV-3 ovarian = test system: SK-OV-3 ovarian
IGROV1 ovarian = test system: IGROV1 ovarian
OVCAR-3 ovarian = test system: OVCAR-3 ovarian
HS 578T breast = test system: HS 578T breast
NCI/ADR-RES ovarian = test system: NCI/ADR-RES ovarian
T-47D breast = test system: T-47D breast
BT-549 breast = test system: BT-549 breast
MDA-MB-435 melanoma = test system: MDA-MB-435 melanoma
SW-620 colon = test system: SW-620 colon
MCF7 breast = test system: MCF7 breast
HCT-116 colon = test system: HCT-116 colon
HCC-2998 colon = test system: HCC-2998 colon
KM12 colon = test system: KM12 colon

Measured: growth

C=C1CC[C@@H]2[C@](C)(COC(C)=O)[C@H](OC(C)=O)CC[C@@]2(C)[C@@H]1CC(NCc1ccccc1)C1=CCOC1=O (stereo not given in full)
inactive: SR leukemia 20.9% | OVCAR-8 ovarian 28.2% | OVCAR-5 ovarian 102% | OVCAR-4 ovarian 35.9% | SK-OV-3 ovarian 79.2% | IGROV1 ovarian 62.9% | OVCAR-3 ovarian 31.8% | HS 578T breast 86.4% | NCI/ADR-RES ovarian 23.5% | T-47D breast 14.2% | BT-549 breast 28.1% | MDA-MB-435 melanoma 27.9% | SW-620 colon 47.3% | MCF7 breast 29.8% | HCT-116 colon 42.3% | HCC-2998 colon 93.7% | KM12 colon 39.1%
active: RPMI-8226 leukemia 3.18%

CC1CN(/N=C/c2ccc([N+](=O)[O-])o2)C(=N)O1 (stereo not given)
inactive: SR leukemia 107% | RPMI-8226 leukemia 97.4% | OVCAR-8 ovarian 96.6% | OVCAR-5 ovarian 106% | OVCAR-4 ovarian 101% | SK-OV-3 ovarian 118% | IGROV1 ovarian 98.3% | OVCAR-3 ovarian 105% | HS 578T breast 105% | NCI/ADR-RES ovarian 101% | T-47D breast 117% | BT-549 breast 117% | MDA-MB-435 melanoma 100% | SW-620 colon 98.2% | MCF7 breast 84.8% | HCT-116 colon 95.6% | HCC-2998 colon 98.3% | KM12 colon 91.7%

COc1cc(/C=C2\CN(S(=O)(=O)c3ccc(C)cc3)C/C(=C\c3cc(CN4CCOCC4)c(O)c(OC)c3)C2=O)cc(CN2CCOCC2)c1O
active: SR leukemia 4.35% | RPMI-8226 leukemia -24.8% | OVCAR-8 ovarian 2.94% | OVCAR-5 ovarian -26% | IGROV1 ovarian -17% | OVCAR-3 ovarian -17.3% | NCI/ADR-RES ovarian 5.42% | BT-549 breast -21.8% | MDA-MB-435 melanoma -19.7% | SW-620 colon 3.91% | HCT-116 colon -83.3% | HCC-2998 colon -89.3% | KM12 colon -74.4%
inactive: OVCAR-4 ovarian 24.8% | SK-OV-3 ovarian 42.6% | HS 578T breast 27.3% | T-47D breast 63.9% | MCF7 breast 10.6%

COc1cc(-c2nnc(-c3nc(-c4cc(OC)c(OC)c(OC)c4)n4ccccc34)o2)ccc1N
inactive: SR leukemia 69.6% | RPMI-8226 leukemia 39.6% | OVCAR-8 ovarian 50.8% | OVCAR-5 ovarian 106% | OVCAR-4 ovarian 76.5% | SK-OV-3 ovarian 96% | IGROV1 ovarian 56.4% | OVCAR-3 ovarian 77.6% | HS 578T breast 44.2% | NCI/ADR-RES ovarian 61.3% | T-47D breast 54.5% | BT-549 breast 67.1% | MDA-MB-435 melanoma 82.5% | SW-620 colon 87% | MCF7 breast 71.2% | HCT-116 colon 54.2% | HCC-2998 colon 89.1% | KM12 colon 68.3%

CN1CCN(c2nc3scc(-c4ccccc4)c3c(=O)[nH]2)CC1
inactive: SR leukemia 94.1% | RPMI-8226 leukemia 97.4% | OVCAR-8 ovarian 106% | OVCAR-5 ovarian 93% | OVCAR-4 ovarian 97.4% | SK-OV-3 ovarian 103% | IGROV1 ovarian 97.6% | OVCAR-3 ovarian 102% | HS 578T breast 100% | NCI/ADR-RES ovarian 99.2% | T-47D breast 104% | BT-549 breast 104% | MDA-MB-435 melanoma 99.7% | SW-620 colon 95.4% | MCF7 breast 92.5% | HCT-116 colon 91.9% | HCC-2998 colon 99.5% | KM12 colon 94.1%

O=C(Nc1cccc(-n2cc(-c3ccncc3)c(-c3cc(O)cc(Cl)c3)n2)c1)Nc1ccc(Cl)c(Cl)c1
inactive: OVCAR-4 ovarian 10.7% | SK-OV-3 ovarian 13.2% | IGROV1 ovarian 26% | NCI/ADR-RES ovarian 12.8%
active: SR leukemia -21.4% | RPMI-8226 leukemia -15.3% | OVCAR-8 ovarian -14.8% | OVCAR-5 ovarian -2.26% | OVCAR-3 ovarian -47.4% | HS 578T breast -6.42% | T-47D breast -5.53% | BT-549 breast 0.544% | MDA-MB-435 melanoma -33.3% | SW-620 colon -33.8% | MCF7 breast 2.74% | HCT-116 colon -57.3% | HCC-2998 colon 0.568% | KM12 colon 2.26%

Nc1nc(Nc2ccccc2SSc2ccccc2Nc2nc(N)nc(-c3ccc(I)cc3)n2)nc(-c2ccc(I)cc2)n1
inactive: SR leukemia 13.9% | RPMI-8226 leukemia 61.4% | OVCAR-8 ovarian 60.2% | OVCAR-5 ovarian 84.9% | OVCAR-4 ovarian 107% | SK-OV-3 ovarian 116% | IGROV1 ovarian 50.3% | OVCAR-3 ovarian 94.1% | HS 578T breast 89.1% | NCI/ADR-RES ovarian 49.6% | T-47D breast 67.1% | BT-549 breast 70.8% | MDA-MB-435 melanoma 86.7% | SW-620 colon 94.3% | MCF7 breast 76% | HCT-116 colon 50.1% | HCC-2998 colon 105% | KM12 colon 37.2%

CSc1nc2nc3c(c(-c4ccc(C)cc4)c2c(=O)[nH]1)CN(C)C/C3=C\c1ccc(C)cc1
inactive: SR leukemia 86.9% | RPMI-8226 leukemia 84.2% | OVCAR-8 ovarian 105% | OVCAR-5 ovarian 115% | OVCAR-4 ovarian 92.8% | SK-OV-3 ovarian 112% | IGROV1 ovarian 96.8% | OVCAR-3 ovarian 116% | HS 578T breast 95.8% | NCI/ADR-RES ovarian 94.7% | T-47D breast 103% | BT-549 breast 114% | MDA-MB-435 melanoma 91.8% | SW-620 colon 103% | MCF7 breast 87% | HCT-116 colon 101% | HCC-2998 colon 96.5% | KM12 colon 101%

CC(NNC(=S)N1CCCCCC1)c1ccc2ccccc2n1 (stereo not given)
inactive: SR leukemia 34.5% | RPMI-8226 leukemia 56.1% | OVCAR-8 ovarian 18.1% | OVCAR-5 ovarian 50.3% | OVCAR-4 ovarian 30.2% | SK-OV-3 ovarian 50.9% | IGROV1 ovarian 19.3% | OVCAR-3 ovarian 47.4% | HS 578T breast 78.5% | NCI/ADR-RES ovarian 20.8% | T-47D breast 29.8% | BT-549 breast 66.6% | MDA-MB-435 melanoma 40.6% | SW-620 colon 36% | MCF7 breast 16.5% | HCT-116 colon 26.5% | HCC-2998 colon 36.6% | KM12 colon 34.9%

O=C1C(=O)/C(=C/c2ccccc2)CCCCCC/C1=C/c1ccccc1
active: SR leukemia -13.5% | RPMI-8226 leukemia -33.5% | IGROV1 ovarian 5% | MDA-MB-435 melanoma -41.8% | SW-620 colon -19.1% | MCF7 breast 6.04% | HCT-116 colon -23.7% | HCC-2998 colon -22.3% | KM12 colon -23.6%
inactive: OVCAR-8 ovarian 29.9% | OVCAR-5 ovarian 114% | OVCAR-4 ovarian 60.9% | SK-OV-3 ovarian 98.2% | OVCAR-3 ovarian 21% | HS 578T breast 81.4% | NCI/ADR-RES ovarian 80.1% | T-47D breast 47.6% | BT-549 breast 16.4%

COc1cc(NC(C)CCCN)c2nc(C)ccc2c1Oc1ccc(F)cc1 (stereo not given)
inactive: SR leukemia 60.9% | RPMI-8226 leukemia 70.3% | OVCAR-8 ovarian 77.4% | OVCAR-5 ovarian 83.4% | OVCAR-4 ovarian 62.6% | SK-OV-3 ovarian 105% | IGROV1 ovarian 56.2% | OVCAR-3 ovarian 71.3% | HS 578T breast 49.7% | NCI/ADR-RES ovarian 77.6% | T-47D breast 87.4% | BT-549 breast 70.5% | MDA-MB-435 melanoma 104% | SW-620 colon 67% | MCF7 breast 62.1% | HCT-116 colon 33.9% | HCC-2998 colon 21.6% | KM12 colon 78.9%

Cc1ccccc1NC(=O)N/C(N)=N/c1nc2ccccc2s1
inactive: RPMI-8226 leukemia 16.3% | OVCAR-8 ovarian 19.7% | OVCAR-5 ovarian 35.5% | OVCAR-4 ovarian 65% | SK-OV-3 ovarian 65% | IGROV1 ovarian 14.7% | HS 578T breast 42.1% | T-47D breast 61.1% | SW-620 colon 25.8% | MCF7 breast 19% | HCT-116 colon 10.2% | HCC-2998 colon 17.2% | KM12 colon 14.9%
active: SR leukemia 8.11% | OVCAR-3 ovarian 1.83% | NCI/ADR-RES ovarian 8.91% | BT-549 breast -2.9% | MDA-MB-435 melanoma -11.4%

O=C1c2cccc3c([N+](=O)[O-])ccc(c23)C(=O)N1CCCCl
active: SR leukemia -6.13% [100 µM] | RPMI-8226 leukemia -11.6% [100 µM] | OVCAR-8 ovarian -64.2% [100 µM] | OVCAR-5 ovarian -92.5% [100 µM] | OVCAR-4 ovarian -97% [100 µM] | SK-OV-3 ovarian -99.6% [100 µM] | IGROV1 ovarian -57.7% [100 µM] | OVCAR-3 ovarian -87.1% [100 µM] | NCI/ADR-RES ovarian -37.9% [100 µM] | T-47D breast -48.4% [100 µM] | BT-549 breast -98.2% [100 µM] | MDA-MB-435 melanoma -89.3% [100 µM] | SW-620 colon -44.4% [100 µM] | MCF7 breast -65.5% [100 µM] | HCT-116 colon -90.6% [100 µM] | HCC-2998 colon -91.9% [100 µM] | KM12 colon -81.3% [100 µM]
inactive: HS 578T breast 23.3% [100 µM]

Cc1ccc(N/N=C(/C(=O)c2ccc(Cl)cc2)c2nc(C)cc(=O)[nH]2)cc1
inactive: SR leukemia 84.4% | RPMI-8226 leukemia 85.1% | OVCAR-8 ovarian 101% | OVCAR-5 ovarian 122% | OVCAR-4 ovarian 116% | SK-OV-3 ovarian 116% | OVCAR-3 ovarian 95.8% | HS 578T breast 99.9% | NCI/ADR-RES ovarian 103% | T-47D breast 88.3% | BT-549 breast 118% | MDA-MB-435 melanoma 123% | SW-620 colon 93.7% | MCF7 breast 91% | HCT-116 colon 86.9% | HCC-2998 colon 116% | KM12 colon 115%
active: IGROV1 ovarian 7.59%

Cn1cnc([N+](=O)[O-])c1Sc1nc(N)nc2nc[nH]c12
inactive: SR leukemia 10.5% | OVCAR-8 ovarian 29.5% | OVCAR-5 ovarian 28.7% | OVCAR-4 ovarian 42.8% | OVCAR-3 ovarian 22.7% | HS 578T breast 65.6% | NCI/ADR-RES ovarian 32.4% | T-47D breast 47.2% | BT-549 breast 43.4% | MDA-MB-435 melanoma 25% | SW-620 colon 50.7% | MCF7 breast 15.1% | HCT-116 colon 23% | HCC-2998 colon 19.6% | KM12 colon 23.5%
active: RPMI-8226 leukemia -19.5% | SK-OV-3 ovarian 2.59% | IGROV1 ovarian -13.1%
